For orientation: residual activity means the signal under treatment as a percentage of the control signal.

This is an account of results in ChEMBL document CHEMBL2218924, “A broad activity screen in support of a chemogenomic map for kinase signalling research and drug discovery” (Biochem J, 2013).

For experiment [1], the target named is T1, Muscle, skeletal receptor tyrosine-protein kinase (Homo sapiens) (UniProt O15146).
T1 sequence (whole entry): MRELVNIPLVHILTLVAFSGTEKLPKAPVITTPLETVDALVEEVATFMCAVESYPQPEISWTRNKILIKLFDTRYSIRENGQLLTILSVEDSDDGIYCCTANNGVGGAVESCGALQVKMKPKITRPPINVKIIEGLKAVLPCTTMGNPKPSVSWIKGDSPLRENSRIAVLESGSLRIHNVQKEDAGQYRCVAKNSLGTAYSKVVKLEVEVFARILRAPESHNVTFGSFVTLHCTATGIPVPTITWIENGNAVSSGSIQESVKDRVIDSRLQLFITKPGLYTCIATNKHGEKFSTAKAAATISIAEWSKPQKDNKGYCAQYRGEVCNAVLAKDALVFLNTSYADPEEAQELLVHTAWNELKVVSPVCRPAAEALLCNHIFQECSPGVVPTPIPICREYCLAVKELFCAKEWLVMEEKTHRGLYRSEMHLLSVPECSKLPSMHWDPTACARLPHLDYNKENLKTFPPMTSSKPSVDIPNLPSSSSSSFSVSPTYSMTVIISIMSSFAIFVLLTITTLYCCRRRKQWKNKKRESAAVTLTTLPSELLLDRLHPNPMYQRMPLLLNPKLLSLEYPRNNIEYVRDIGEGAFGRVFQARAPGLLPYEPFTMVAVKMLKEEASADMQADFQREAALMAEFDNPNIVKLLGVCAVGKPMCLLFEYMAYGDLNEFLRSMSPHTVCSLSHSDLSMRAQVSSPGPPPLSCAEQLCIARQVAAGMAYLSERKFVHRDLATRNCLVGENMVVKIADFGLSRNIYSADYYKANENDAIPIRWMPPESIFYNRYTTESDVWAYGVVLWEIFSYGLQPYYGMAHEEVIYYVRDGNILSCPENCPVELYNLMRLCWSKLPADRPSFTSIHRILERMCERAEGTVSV
Particulars: at 1 µM.

Experiment [2] deals with T1, Muscle, skeletal receptor tyrosine-protein kinase (Homo sapiens). Particulars: at 10 µM.
Experiment [3] addresses T2, Serine/threonine-protein kinase Nek11 (Homo sapiens) (UniProt Q8NG66).
T2 sequence (whole entry): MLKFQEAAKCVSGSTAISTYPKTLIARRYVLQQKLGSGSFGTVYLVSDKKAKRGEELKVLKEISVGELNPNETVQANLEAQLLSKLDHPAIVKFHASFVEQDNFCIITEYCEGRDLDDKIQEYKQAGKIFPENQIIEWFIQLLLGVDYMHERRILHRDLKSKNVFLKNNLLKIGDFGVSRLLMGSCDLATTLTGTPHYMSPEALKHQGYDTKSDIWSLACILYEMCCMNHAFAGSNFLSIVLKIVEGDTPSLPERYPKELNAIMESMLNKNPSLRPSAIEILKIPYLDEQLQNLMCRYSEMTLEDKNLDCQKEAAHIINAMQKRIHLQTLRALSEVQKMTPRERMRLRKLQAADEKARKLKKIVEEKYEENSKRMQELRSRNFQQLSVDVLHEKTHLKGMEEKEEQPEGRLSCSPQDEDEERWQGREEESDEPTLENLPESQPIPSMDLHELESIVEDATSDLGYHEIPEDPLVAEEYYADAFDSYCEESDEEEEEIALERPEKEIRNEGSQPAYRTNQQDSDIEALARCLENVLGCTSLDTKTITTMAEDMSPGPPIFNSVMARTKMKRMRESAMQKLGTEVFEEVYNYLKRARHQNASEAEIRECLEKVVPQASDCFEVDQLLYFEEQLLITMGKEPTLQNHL
As to conditions: at 1 µM.

The target in experiment [4] is T2, Serine/threonine-protein kinase Nek11 (Homo sapiens). Particulars: at 10 µM.
In experiment [5] the target is T3, Serine/threonine-protein kinase Nek2 (Homo sapiens) (UniProt P51955).
T3 sequence (whole entry): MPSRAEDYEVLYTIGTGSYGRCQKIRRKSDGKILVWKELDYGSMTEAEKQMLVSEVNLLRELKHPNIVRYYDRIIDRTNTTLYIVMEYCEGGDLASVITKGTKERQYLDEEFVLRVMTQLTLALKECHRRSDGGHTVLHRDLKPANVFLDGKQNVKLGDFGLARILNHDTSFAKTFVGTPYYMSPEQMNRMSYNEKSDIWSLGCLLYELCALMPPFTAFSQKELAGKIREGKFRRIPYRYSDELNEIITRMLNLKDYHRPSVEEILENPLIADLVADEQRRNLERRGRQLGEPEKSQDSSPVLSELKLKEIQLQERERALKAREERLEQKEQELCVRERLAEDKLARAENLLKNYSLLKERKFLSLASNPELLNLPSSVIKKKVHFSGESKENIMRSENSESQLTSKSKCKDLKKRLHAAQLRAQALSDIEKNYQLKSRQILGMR
As to conditions: at 1 µM.

The target in experiment [6] is T3, Serine/threonine-protein kinase Nek2 (Homo sapiens). Particulars: at 10 µM.
Experiment [7] deals with Serine/threonine-protein kinase tousled-like 2 (Homo sapiens) (UniProt Q86UE8). Particulars: at 1 µM.
The target is the same in experiment [8]. Particulars: at 10 µM.
Experiment [9] has as its target T4, Testis-specific serine/threonine-protein kinase 1 (Homo sapiens) (UniProt Q9BXA7).
T4 sequence (whole entry): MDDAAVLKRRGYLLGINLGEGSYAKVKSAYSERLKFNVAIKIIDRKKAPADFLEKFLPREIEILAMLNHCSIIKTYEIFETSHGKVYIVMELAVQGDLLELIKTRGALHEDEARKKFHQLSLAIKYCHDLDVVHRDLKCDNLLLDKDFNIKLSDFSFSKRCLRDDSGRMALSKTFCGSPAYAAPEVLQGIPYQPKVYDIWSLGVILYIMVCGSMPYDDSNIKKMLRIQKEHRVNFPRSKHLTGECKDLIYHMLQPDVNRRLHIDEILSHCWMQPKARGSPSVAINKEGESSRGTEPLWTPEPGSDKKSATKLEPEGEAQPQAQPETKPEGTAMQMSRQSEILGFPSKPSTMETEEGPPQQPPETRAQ
Particulars: at 1 µM.

Experiment [10] deals with T4, Testis-specific serine/threonine-protein kinase 1 (Homo sapiens). Particulars: at 10 µM.
For experiment [11], the target named is T5, Testis-specific serine/threonine-protein kinase 2 (Homo sapiens) (UniProt Q96PF2).
T5 sequence (whole entry): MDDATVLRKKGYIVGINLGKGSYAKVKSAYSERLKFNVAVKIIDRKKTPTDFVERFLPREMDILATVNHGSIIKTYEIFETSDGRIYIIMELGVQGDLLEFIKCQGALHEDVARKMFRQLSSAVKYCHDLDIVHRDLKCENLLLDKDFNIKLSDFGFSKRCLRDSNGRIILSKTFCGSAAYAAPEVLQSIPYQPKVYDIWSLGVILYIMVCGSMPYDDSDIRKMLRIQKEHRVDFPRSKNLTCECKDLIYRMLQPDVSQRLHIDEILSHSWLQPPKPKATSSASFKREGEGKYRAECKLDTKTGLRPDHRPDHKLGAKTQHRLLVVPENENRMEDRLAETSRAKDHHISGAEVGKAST
Particulars: at 10 µM.

Experiment [12] has as its target T6, Tyrosine-protein kinase Tec (Homo sapiens) (UniProt P42680).
T6 sequence (whole entry): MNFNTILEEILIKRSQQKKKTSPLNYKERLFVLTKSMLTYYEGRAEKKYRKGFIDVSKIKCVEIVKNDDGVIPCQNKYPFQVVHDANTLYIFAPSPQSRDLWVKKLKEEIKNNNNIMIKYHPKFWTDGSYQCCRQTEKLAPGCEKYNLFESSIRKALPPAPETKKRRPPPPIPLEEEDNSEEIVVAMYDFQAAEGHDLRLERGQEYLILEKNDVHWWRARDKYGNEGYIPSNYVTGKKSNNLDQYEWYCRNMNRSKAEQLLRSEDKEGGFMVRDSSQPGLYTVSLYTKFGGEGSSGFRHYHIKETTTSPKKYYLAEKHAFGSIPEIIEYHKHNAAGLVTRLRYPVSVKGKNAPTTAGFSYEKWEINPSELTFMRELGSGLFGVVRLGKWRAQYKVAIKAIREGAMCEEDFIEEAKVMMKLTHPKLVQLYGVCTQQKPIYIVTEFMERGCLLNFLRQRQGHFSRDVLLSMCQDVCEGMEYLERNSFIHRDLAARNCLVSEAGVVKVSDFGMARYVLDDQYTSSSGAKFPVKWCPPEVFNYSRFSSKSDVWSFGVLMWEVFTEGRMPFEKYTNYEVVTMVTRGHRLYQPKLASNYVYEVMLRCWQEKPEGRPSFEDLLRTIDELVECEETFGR
Particulars: at 1 µM.

Experiment [13] deals with T6, Tyrosine-protein kinase Tec (Homo sapiens). Particulars: at 10 µM.
For experiment [14], the target named is Angiopoietin-1 receptor (Homo sapiens) (UniProt Q02763). Particulars: at 1 µM.
The target is the same in experiment [15]. Particulars: at 10 µM.
Experiment [16] has as its target High affinity nerve growth factor receptor (Homo sapiens) (UniProt P04629). Particulars: at 1 µM.
Experiment [17] has the same target. Particulars: at 10 µM.
For experiment [18], the target named is T7, Serine/threonine-protein kinase Nek3 (Homo sapiens) (UniProt P51956).
T7 sequence (whole entry): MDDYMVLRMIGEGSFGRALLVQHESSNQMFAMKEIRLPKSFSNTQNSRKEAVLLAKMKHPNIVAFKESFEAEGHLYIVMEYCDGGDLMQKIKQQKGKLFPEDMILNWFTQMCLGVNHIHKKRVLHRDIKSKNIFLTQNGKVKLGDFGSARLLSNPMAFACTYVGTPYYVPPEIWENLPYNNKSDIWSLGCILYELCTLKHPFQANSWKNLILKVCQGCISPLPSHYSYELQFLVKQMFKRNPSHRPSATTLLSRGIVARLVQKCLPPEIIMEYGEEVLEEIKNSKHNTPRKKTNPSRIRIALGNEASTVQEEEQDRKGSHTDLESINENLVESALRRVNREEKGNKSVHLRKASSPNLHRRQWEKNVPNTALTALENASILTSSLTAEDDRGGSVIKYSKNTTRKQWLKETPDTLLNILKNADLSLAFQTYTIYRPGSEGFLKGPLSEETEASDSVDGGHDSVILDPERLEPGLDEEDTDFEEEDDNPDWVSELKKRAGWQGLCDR
Particulars: at 1 µM.

The target in experiment [19] is T7, Serine/threonine-protein kinase Nek3 (Homo sapiens). As to conditions: at 10 µM.
The target in experiment [20] is BDNF/NT-3 growth factors receptor (Homo sapiens) (UniProt Q16620). As to conditions: at 1 µM.

Structures are written as SMILES.

Chain of Serine/threonine-protein kinase tousled-like 2 (Homo sapiens) (Q86UE8 whole entry, looked up): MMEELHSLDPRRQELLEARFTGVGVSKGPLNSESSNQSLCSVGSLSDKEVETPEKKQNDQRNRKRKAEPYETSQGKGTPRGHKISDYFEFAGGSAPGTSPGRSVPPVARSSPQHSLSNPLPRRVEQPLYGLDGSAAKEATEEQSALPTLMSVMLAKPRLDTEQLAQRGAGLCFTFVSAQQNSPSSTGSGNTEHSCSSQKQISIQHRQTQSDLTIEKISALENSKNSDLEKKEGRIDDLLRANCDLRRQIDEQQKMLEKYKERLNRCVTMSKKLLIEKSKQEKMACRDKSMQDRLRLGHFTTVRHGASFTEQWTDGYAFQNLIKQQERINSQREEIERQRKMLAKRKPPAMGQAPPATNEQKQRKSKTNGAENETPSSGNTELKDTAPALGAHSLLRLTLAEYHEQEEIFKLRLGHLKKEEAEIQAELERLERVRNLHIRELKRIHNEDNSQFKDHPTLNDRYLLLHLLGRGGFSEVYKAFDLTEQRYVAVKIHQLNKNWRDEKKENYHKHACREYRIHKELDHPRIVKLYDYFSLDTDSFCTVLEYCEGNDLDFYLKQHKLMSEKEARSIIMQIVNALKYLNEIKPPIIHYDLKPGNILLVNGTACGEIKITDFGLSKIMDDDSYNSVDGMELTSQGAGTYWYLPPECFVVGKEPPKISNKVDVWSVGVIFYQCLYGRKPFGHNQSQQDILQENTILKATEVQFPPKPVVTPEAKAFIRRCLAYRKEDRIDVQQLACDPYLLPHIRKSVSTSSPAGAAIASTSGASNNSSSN
Chain of BDNF/NT-3 growth factors receptor (Homo sapiens) (Q16620 32-822 limits assumed): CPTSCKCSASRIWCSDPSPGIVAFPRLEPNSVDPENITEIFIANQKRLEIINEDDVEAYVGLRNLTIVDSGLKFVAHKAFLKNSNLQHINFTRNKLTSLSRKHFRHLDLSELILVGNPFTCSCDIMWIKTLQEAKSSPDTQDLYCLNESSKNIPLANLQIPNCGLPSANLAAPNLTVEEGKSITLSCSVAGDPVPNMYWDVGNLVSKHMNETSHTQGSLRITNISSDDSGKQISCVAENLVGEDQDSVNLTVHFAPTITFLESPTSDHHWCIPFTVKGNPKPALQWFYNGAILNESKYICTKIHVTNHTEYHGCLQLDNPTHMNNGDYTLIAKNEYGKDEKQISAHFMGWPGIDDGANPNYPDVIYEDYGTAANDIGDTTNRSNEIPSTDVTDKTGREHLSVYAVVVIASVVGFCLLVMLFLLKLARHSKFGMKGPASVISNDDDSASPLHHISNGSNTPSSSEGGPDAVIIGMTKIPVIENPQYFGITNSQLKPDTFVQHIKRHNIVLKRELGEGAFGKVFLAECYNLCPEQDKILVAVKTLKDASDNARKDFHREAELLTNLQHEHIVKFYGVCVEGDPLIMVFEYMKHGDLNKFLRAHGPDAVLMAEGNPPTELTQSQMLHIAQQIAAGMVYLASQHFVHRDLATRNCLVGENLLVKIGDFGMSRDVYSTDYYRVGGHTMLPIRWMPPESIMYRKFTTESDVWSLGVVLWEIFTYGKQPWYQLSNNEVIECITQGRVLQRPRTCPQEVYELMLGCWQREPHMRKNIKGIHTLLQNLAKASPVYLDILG
Chain of High affinity nerve growth factor receptor (Homo sapiens) (P04629 33-796 limits assumed): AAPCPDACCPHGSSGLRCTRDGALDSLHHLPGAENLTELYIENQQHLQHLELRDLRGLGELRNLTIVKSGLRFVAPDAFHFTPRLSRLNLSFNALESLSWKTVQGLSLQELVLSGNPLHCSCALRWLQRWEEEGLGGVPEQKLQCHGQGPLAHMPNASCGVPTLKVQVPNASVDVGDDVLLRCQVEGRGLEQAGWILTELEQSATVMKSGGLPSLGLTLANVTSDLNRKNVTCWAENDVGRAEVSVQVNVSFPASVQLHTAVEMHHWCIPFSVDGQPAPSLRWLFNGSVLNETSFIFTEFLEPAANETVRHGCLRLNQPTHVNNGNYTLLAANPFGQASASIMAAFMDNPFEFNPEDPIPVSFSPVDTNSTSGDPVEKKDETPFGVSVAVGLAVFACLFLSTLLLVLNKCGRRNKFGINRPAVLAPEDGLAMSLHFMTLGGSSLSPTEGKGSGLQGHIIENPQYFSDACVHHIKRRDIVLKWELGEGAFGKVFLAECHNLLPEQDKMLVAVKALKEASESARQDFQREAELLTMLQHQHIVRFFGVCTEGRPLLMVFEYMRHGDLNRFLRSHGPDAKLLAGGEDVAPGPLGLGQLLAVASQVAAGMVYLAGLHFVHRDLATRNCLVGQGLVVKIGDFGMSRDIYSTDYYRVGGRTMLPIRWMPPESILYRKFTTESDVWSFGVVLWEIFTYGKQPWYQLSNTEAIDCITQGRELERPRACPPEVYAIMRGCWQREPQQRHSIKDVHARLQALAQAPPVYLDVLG
Chain of Angiopoietin-1 receptor (Homo sapiens) (Q02763 whole entry): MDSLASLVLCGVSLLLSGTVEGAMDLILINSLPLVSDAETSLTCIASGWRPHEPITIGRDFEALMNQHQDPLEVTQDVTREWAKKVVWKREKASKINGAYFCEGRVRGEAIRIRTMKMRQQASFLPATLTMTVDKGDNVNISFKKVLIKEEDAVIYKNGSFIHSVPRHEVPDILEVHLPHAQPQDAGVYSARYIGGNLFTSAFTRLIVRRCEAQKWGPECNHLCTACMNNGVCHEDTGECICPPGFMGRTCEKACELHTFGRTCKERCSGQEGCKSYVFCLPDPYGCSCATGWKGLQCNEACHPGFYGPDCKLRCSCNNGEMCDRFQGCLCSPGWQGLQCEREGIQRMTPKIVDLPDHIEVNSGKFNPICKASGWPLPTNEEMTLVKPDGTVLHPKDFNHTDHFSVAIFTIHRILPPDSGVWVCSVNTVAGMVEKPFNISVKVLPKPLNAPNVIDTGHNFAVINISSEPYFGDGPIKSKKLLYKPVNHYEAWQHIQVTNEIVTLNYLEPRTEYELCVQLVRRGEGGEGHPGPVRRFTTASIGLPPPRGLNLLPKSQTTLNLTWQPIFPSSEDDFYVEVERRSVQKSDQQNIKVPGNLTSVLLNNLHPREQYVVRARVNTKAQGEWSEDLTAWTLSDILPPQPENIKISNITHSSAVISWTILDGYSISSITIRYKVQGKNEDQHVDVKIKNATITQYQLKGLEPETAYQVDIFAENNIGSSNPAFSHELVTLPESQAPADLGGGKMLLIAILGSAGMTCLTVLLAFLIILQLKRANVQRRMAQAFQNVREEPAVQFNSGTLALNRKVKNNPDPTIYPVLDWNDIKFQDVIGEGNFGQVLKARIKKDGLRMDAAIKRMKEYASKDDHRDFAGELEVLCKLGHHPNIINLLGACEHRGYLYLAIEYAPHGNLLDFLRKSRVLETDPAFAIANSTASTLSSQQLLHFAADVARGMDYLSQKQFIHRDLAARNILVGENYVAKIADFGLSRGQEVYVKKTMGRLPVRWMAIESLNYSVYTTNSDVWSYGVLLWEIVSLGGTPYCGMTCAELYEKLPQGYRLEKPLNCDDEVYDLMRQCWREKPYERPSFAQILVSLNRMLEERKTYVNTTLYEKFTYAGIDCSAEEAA

As for `Cc1cccc(-c2[nH]c(C(C)(C)C)nc2-c2ccc3c(c2)OCO3)n1`, the residual activity in experiment [1] was 98%; in experiment [2], 87%; in experiment [3] it was 80%; in experiment [4] it was 107%; in experiment [5], 88%; in experiment [6] it was 95%. Besides, the residual activity in experiment [7] is 96%; in experiment [8], 95%; in [9] it was 101%; in experiment [10], 90%; in experiment [11] it was 94%; in [12], 97%. Moreover, the residual activity turned out to be 91% in experiment [13]; 101% in [14]; 83% in experiment [15]; 92% in experiment [16]; 106% in experiment [17].

For the compound `CCN(CC)C(=O)c1ccc(Nc2nc(OCC3CCCCC3)c3nc[nH]c3n2)cc1`, the residual activity in [1] worked out at 32%; in experiment [2], 4%; in [3] it was 67%; in experiment [4] it was 41%; in [5], 68%; in experiment [6], 11%. Moreover, the residual activity in [18] worked out at 47%; in [19], 18%; in experiment [9], 14%; in experiment [10], 2%; in [11], 14%; in experiment [12], 24%. In addition, the residual activity was 2% in experiment [13]; 8% in [15]; 8% in [16]; 0% in experiment [17]; 36% in [20].

Regarding `COc1cc2ncc(-c3ccccc3)nc2cc1OC`, the residual activity in [3] was 87%; in [5], 94%; in experiment [6], 100%; in experiment [18], 125%; in experiment [19], 85%; in experiment [10] it was 92%. Further, the residual activity in [11] is 84%; in experiment [12], 96%; in [13] it was 63%; in [15], 80%; in experiment [16] it was 39%; in [17], -1%. The residual activity in experiment [20] is 54%.

For the compound `N#Cc1cnc2cnc(NCc3cccnc3)cc2c1Nc1ccc(F)c(Cl)c1`, the residual activity in experiment [1] worked out at 93%; in experiment [2], 60%; in [3], 88%; in experiment [4], 79%; in [18], 37%; in [19], 46%. For the same compound, the residual activity in [7] is 73%; in experiment [8], 47%; in [9], 0%; in [10], -1%; in experiment [11] it was 14%; in experiment [12], 90%. Besides, the residual activity in experiment [13] is 65%; in experiment [16], 101%; in experiment [17] it was 88%; in experiment [20] it was 3%.
